In PubChem BioAssay AID2284422 (EPA ToxCast) one finds outcome and AC50 data, which are given here for 16 compounds.

The source made the active and inactive calls. How the source made its calls: active means hit-call score of the fitted dose curve at least 0.9, where 1 is the maximum; inactive means score below 0.9.

The experiment in a line: CCTE_Deisenroth_DEVTOX-GLR_Meso_CellCount: Viability Assessment in CCTE's DevTox GLR-Meso Assay, Deisenroth Lab. The protocol: CCTE_Deisenroth_DEVTOX-GLR_Meso assay is a cell-based, multiplex-readout assay that uses RUES2-GLR, a human pluripotent cell line, with measurements taken at 48 hours after chemical dosing in a 384-well microplateCCTE_Deisenroth_DEVTOX-GLR_Meso_CellCount is 1 of 4 assay components calculated from the CCTE_Deisenroth_DEVTOX-GLR_Meso assay and it measures cell count. Using fluorescent nuclei staining, gain-of-signal activity can be used to understand changes in cell viability with fluorescent microscopy. It is designed to make measurements of nuclei counts as a surrogate for cell number, as detected with optical fluorescence microscopy by Perkin Elmer Harmony nuclei detection algorithm. To generalize the intended target to other relatable targets, this assay component is annotated to the cell cycle intended target family, where the subfamily is cytotoxicity.Data from the assay component CCTE_Deisenroth_DEVTOX-GLR_Meso_CellCount was analyzed as 1 assay endpoint. The endpoint the percent change in cell count relative to the 0.2% DMSO control in the CCTE_Deisenroth_DEVTOX-GLR_Meso assay. Furthermore, this assay endpoint can be referred to as a primary readout, because this assay has produced multiple assay endpoints where this one serves as a measure of cytotoxicity.
All assay protocols are aligned to the DevTox GLR-Endo assay workflow. Cells are seeded into 384-well microplates for 24 hours prior to initiating differentiation in defined media for a total duration of 48 hours. A total of two chemical exposures are administered in 24-hour intervals during the 48-hour differentiation period. At the assay termination point, cells are fixed and stained with a fluorescent dye demarcating the nucleus. High-content imaging is used to acquire brightfield and fluorescent channel images across 5 fields per well. Cell identification and mean biomarker fluorescence intensities are calculated with image analysis software to determine the total cell counts for viability assessment and the biomarker expression frequency for each lineage-dependent assay. A typical experimental design tests a 10-point concentration series (1 nM - 200 uM) for 28 compounds in single technical replicate. Assay plate controls include non-differentiated pluripotent cells (baseline control), lineage-specific differentiated cells (differentiation control), and DMSO solvent exposed differentiated cells (solvent control). Experiments typically comprise a minimum of four experimental replicates (n=4).
Consider `CC(=O)Nc1ccc(O)cc1`, for which the compound was classed as inactive.
On the same count and under the same terms, as for `Nc1cccc2c1C(=O)N(C1CCC(=O)NC1=O)C2=O` (stereo unspecified), the entry is “inactive”.
On to `CC1=C(/C=C/C(C)=C/C=C/C(C)=C\C(=O)O)C(C)(C)CCC1`, for which the AC50 is 18.6 µM (active).
As to `CC/C(=C(/CC)c1ccc(O)cc1)c1ccc(O)cc1`, the AC50 is 2.86 µM (active).
The same measure, in the same setting: the figure for `CCN(CC)CCNC(=O)c1c(C)[nH]c(/C=C2\C(=O)Nc3ccc(F)cc32)c1C` is 1.18 µM (active).
As to `O=c1[nH]cc(F)c(=O)[nH]1`, the AC50 was 4.95 µM (active).
On to `Nc1nc2ncc(CNc3ccc(C(=O)N[C@@H](CCC(=O)O)C(=O)O)cc3)nc2c(=O)[nH]1`, for which the call was inactive.
Same read-out and setting: the entry for `O=C1NS(=O)(=O)c2ccccc21` is “inactive”.
`CC(C)(c1ccc(O)cc1)c1ccc(O)cc1`: the AC50 is 33.5 µM (active).
The same measure, in the same setting: as for `O=C1NC(=O)C(c2ccccc2)(c2ccccc2)N1`, the figure is 100 µM (active).
For the compound `O=C1CCC(N2C(=O)c3ccccc3C2=O)C(=O)N1` (stereo unspecified), the compound was classed as inactive.
Take `CS(=O)(=O)OCCCCOS(C)(=O)=O`: the half-maximal activity concentration (AC50) was 57.8 µM (active).
For `CC1=C(/C=C/C(C)=C/C=C/C(C)=C/C(=O)O)C(C)(C)CCC1`, the half-maximal activity concentration (AC50) is 18.5 µM (active).
On to `CCCC(CCC)C(=O)O`, for which the compound was classed as inactive.
For `CN(Cc1cnc2nc(N)nc(N)c2n1)c1ccc(C(=O)N[C@@H](CCC(=O)O)C(=O)O)cc1`, the call was inactive.
On to `CC1(C)S[C@@H]2[C@H](NC(=O)Cc3ccccc3)C(=O)N2[C@H]1C(=O)O`, for which the call was inactive.

A word on the AC50: it is the concentration giving half of the maximal activity seen.
